# Test results reported in PubChem BioAssay (NCATS).
# Results filed as inconclusive are left out. Entries that show only a call come without a potency. The source made the active and inactive calls. The call rests on the fitted dose curve; in most records, active means well fitted inhibition curve with a large enough effect; inconclusive means small, poorly fitted or top-dose-only effect; inactive means flat fitted curve, though single readings scatter.
# Tests used:
# Test in all cases: qHTS profiling for inhibitors of Plasmodium falciparum proliferation (AID 504749); further: nearly all actives have a fitted effect of over 60% in size
# Details in all cases: P. falciparum in erythrocytes, SYBR Green DNA, 72 h; series mostly up to 28.7 µM
# CP203 = system: CP203
# Outline: (§1)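 Fluorescence of SYBR Green-bound parasite DNA, read at 485/535 nm, served as the growth measure. Infected erythrocytes were cultured with compound 72 h; artemisinin (0.29 uM) and DMSO wells defined the normalization range.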
# CP211 = system: CP211
# Outline: as §1
# CP215 = system: CP215
# Outline: as §1
# CP217 = system: CP217
# Outline: as §1
# CP237 = system: CP237
# Outline: as §1
# CP238 = system: CP238
# Outline: as §1
# CP247 = system: CP247
# Outline: as §1
# CP250 = system: CP250
# Outline: as §1
# CP252 = system: CP252
# Outline: as §1
# CP256 = system: CP256
# Outline: as §1
# CP260 = system: CP260
# Outline: as §1
# CP262 = system: CP262
# Outline: as §1
# CP265 = system: CP265
# Outline: as §1
# CP266 = system: CP266
# Outline: as §1
# CP268 = system: CP268
# Outline: as §1
# CP269 = system: CP269
# Outline: as §1
# CP286 = system: CP286
# Outline: as §1
# CP291 = system: CP291
# Outline: as §1
# CP297 = system: CP297
# Outline: as §1
# CP305 = system: CP305
# Outline: as §1
# Potency means the concentration at half of the fitted maximal effect.
Structure (SMILES),Potency (CP203),Potency (CP211),Potency (CP215),Potency (CP217),Potency (CP237),Potency (CP238),Potency (CP247),Potency (CP250),Potency (CP252),Potency (CP256),Potency (CP260),Potency (CP262),Potency (CP265),outcome (CP266),Potency (CP268),Potency (CP269),Potency (CP286),Potency (CP291),Potency (CP297),Potency (CP305)
N#Cc1ccc(C(c2ccc(C#N)cc2)n2cncn2)cc1,inactive,inactive,inactive,inactive,inactive,inactive,inactive,inactive,inactive,inactive,inactive,inactive,inactive,inactive,inactive,inactive,inactive,inactive,inactive,inactive
CC(=O)Oc1ccccc1C(=O)O,inactive,inactive,inactive,inactive,inactive,inactive,inactive,inactive,inactive,inactive,inactive,inactive,inactive,inactive,inactive,inactive,inactive,inactive,inactive,inactive
O=NN(CCCl)C(=O)NCCCl,inactive,inactive,inactive,inactive,inactive,inactive,inactive,inactive,inactive,inactive,inactive,inactive,inactive,inactive,inactive,inactive,,inactive,inactive,inactive
CC(C)C[C@H](NC(=O)[C@@H](O)[C@H](N)Cc1ccccc1)C(=O)O,6.01 µM (active),6.01 µM (active),6.75 µM (active),6.31 µM (active),4.47 µM (active),12.6 µM (active),6.31 µM (active),10 µM (active),6.31 µM (active),5.62 µM (active),4.47 µM (active),inactive,11.2 µM (active),,13.5 µM (active),9.53 µM (active),5.01 µM (active),5.36 µM (active),8.49 µM (active),6.01 µM (active)
NS(=O)(=O)c1cc2c(cc1Cl)NC=NS2(=O)=O,inactive,inactive,inactive,inactive,inactive,inactive,inactive,inactive,inactive,inactive,inactive,inactive,inactive,inactive,inactive,inactive,inactive,inactive,inactive,inactive
Cc1cn[nH]c1,inactive,inactive,inactive,inactive,inactive,inactive,inactive,inactive,inactive,inactive,inactive,inactive,inactive,inactive,inactive,inactive,inactive,inactive,inactive,inactive
Nc1nc2ccc(OC(F)(F)F)cc2s1,inactive,inactive,inactive,inactive,inactive,inactive,inactive,inactive,inactive,inactive,inactive,inactive,inactive,inactive,inactive,inactive,inactive,inactive,inactive,inactive
Oc1ccc(C2CNCCc3c2cc(O)c(O)c3Cl)cc1 (stereo unspecified),inactive,inactive,inactive,inactive,inactive,inactive,inactive,inactive,inactive,inactive,inactive,inactive,inactive,inactive,inactive,inactive,,inactive,inactive,inactive
Cc1ccc(N(CC2=NCCN2)c2cccc(O)c2)cc1,inactive,inactive,inactive,inactive,inactive,inactive,inactive,inactive,inactive,inactive,inactive,inactive,inactive,inactive,inactive,inactive,inactive,inactive,inactive,inactive
CC(C)NCC(O)COc1ccc(COCCOC(C)C)cc1 (stereo unspecified),inactive,inactive,inactive,inactive,inactive,inactive,inactive,inactive,inactive,inactive,,inactive,inactive,inactive,inactive,inactive,inactive,inactive,inactive,inactive
Cc1[nH]c(=O)c(C#N)cc1-c1ccncc1,inactive,inactive,inactive,inactive,inactive,inactive,inactive,,inactive,inactive,inactive,inactive,inactive,inactive,inactive,inactive,inactive,inactive,inactive,inactive
N=c1nc(N2CCCCC2)cc(N)n1O,inactive,inactive,inactive,inactive,inactive,inactive,inactive,inactive,inactive,inactive,inactive,inactive,inactive,inactive,inactive,inactive,inactive,inactive,inactive,inactive
Clc1cccc(Cl)c1NC1=NCCN1,inactive,inactive,inactive,inactive,inactive,inactive,inactive,inactive,inactive,inactive,inactive,inactive,inactive,inactive,inactive,inactive,inactive,inactive,inactive,inactive
Nc1nc2c(ncn2COCCO)c(=O)[nH]1,inactive,inactive,inactive,inactive,inactive,inactive,inactive,inactive,inactive,inactive,inactive,inactive,inactive,inactive,inactive,inactive,inactive,inactive,inactive,inactive
NNCCc1ccccc1,inactive,inactive,inactive,inactive,inactive,inactive,inactive,,inactive,inactive,inactive,,inactive,,inactive,inactive,inactive,inactive,inactive,inactive
O=c1[nH]cnc2[nH]ncc12,inactive,inactive,inactive,inactive,inactive,inactive,inactive,inactive,inactive,inactive,inactive,inactive,inactive,inactive,inactive,inactive,inactive,inactive,inactive,inactive
NC[C@H](O)c1ccc(O)c(O)c1,inactive,inactive,inactive,inactive,inactive,inactive,inactive,inactive,inactive,inactive,inactive,inactive,inactive,inactive,inactive,inactive,inactive,inactive,inactive,inactive
NCCc1ccc(O)c(O)c1,inactive,inactive,inactive,inactive,inactive,inactive,inactive,inactive,inactive,,inactive,inactive,inactive,inactive,inactive,inactive,inactive,inactive,inactive,inactive
NCCCC(N)(C(=O)O)C(F)F (stereo unspecified),inactive,inactive,inactive,inactive,inactive,inactive,inactive,inactive,inactive,inactive,inactive,inactive,inactive,inactive,inactive,inactive,inactive,inactive,inactive,inactive
CC(C[N+](C)(C)C)OC(N)=O (stereo unspecified),inactive,inactive,inactive,inactive,inactive,inactive,inactive,inactive,inactive,inactive,inactive,inactive,inactive,inactive,inactive,inactive,inactive,inactive,inactive,inactive
O=C1CCC(N2C(=O)c3ccccc3C2=O)C(=O)N1 (stereo unspecified),inactive,inactive,inactive,inactive,inactive,inactive,inactive,inactive,inactive,inactive,inactive,inactive,inactive,inactive,inactive,inactive,inactive,inactive,inactive,inactive
Cc1[nH]c(=O)c(C#N)cc1-c1ccc2nccn2c1,inactive,inactive,inactive,inactive,inactive,inactive,inactive,inactive,inactive,inactive,inactive,inactive,inactive,inactive,inactive,inactive,inactive,inactive,inactive,inactive
COc1ccc2nc(S(=O)Cc3ncc(C)c(OC)c3C)[nH]c2c1 (stereo unspecified),inactive,inactive,inactive,inactive,inactive,inactive,,inactive,inactive,inactive,inactive,inactive,inactive,inactive,inactive,inactive,inactive,inactive,inactive,inactive
NC(=O)c1cnccn1,inactive,inactive,inactive,inactive,inactive,inactive,inactive,inactive,inactive,inactive,inactive,inactive,inactive,inactive,inactive,inactive,inactive,inactive,inactive,inactive
Cc1cc2c(C(C)C)c(O)c(O)c(C=O)c2c(O)c1-c1c(C)cc2c(C(C)C)c(O)c(O)c(C=O)c2c1O,,,,,10 µM (active),,11.2 µM (active),,,11.2 µM (active),,,12.6 µM (active),,,,,,,
CCCc1nn(C)c2c(=O)[nH]c(-c3cc(S(=O)(=O)N4CCN(C)CC4)ccc3OCC)nc12,inactive,inactive,inactive,inactive,,inactive,inactive,inactive,inactive,inactive,inactive,inactive,inactive,inactive,inactive,inactive,inactive,,inactive,inactive
CCCCNc1cc(C(=O)O)cc(S(N)(=O)=O)c1Oc1ccccc1,inactive,inactive,,inactive,inactive,inactive,inactive,inactive,inactive,inactive,inactive,inactive,inactive,inactive,inactive,inactive,inactive,inactive,inactive,inactive
